Broadly, the AC50 is the concentration at which the activity in the assay is half-maximal.

Activity calls are given as the source filed them. The calls were made as follows: active = hit-call score of the fitted dose curve at least 0.9, where 1 is the maximum; inactive = score below 0.9.

Read-out in the first assay: MicroRNA 122 (MIR122), gene 406906
Nature of the assay: LTEA_HepaRG_MIR122: Life Technologies and Expression Analysis (LTEA) Assay for MicroRNA 122 (MIR122) using HepaRG (AID 2283516). Also: the transcript read is the microRNA miR-122. The settings on record: mRNA level, 48 h; actives raise or lower the signal. In short, it runs like this: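 qRT-PCR read-out (TaqMan, Fluidigm array), normalized to three housekeeping genes; HepaRG cells dosed 48 h at 8 concentrations up to 100 uM in 0.5% DMSO, duplicate; gain or loss fitted against DMSO baseline.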
Take `CCCCCc1ccc(N)cc1`: the result was inactive.

`CC(O)CC(C)(C)O` (centres undefined): the outcome was inactive.

For the compound `O=C1CCC(C2CCCCC2)CC1`, the compound was called inactive.

`CC[C@@H]1C[C@H](N(Cc2cc(C(F)(F)F)cc(C(F)(F)F)c2)C(C)=O)c2cc(C(F)(F)F)ccc2N1C(=O)OC(C)C`: the compound was called inactive.

Take `O=c1ccc2ccccc2o1`: the compound was classed as inactive.

On to `CC(C)(c1cc(Br)c(O)c(Br)c1)c1cc(Br)c(O)c(Br)c1`, for which the compound was classed as inactive.

Take `CO[C@H]1/C=C/O[C@@]2(C)Oc3c(C)c(O)c4c(O)c(c(/C=N/N5CCN(C)CC5)c(O)c4c3C2=O)NC(=O)/C(C)=C\C=C\[C@H](C)[C@H](O)[C@@H](C)[C@@H](O)[C@@H](C)[C@H](OC(C)=O)[C@@H]1C`: the call was inactive.

Take `O=C=NCCCCCCN=C=O`: the outcome was inactive.

For `O=C(Nc1ccc(Cl)cc1)Nc1ccc(Cl)c(Cl)c1`, the outcome was inactive.

Take `Cc1c2ccccc2c(C)c2c1ccc1ccccc12`: the AC50 is 66 µM (active).

For `Cc1ncc(CO)c(CO)c1O`, the compound was called inactive.

On to `COc1cccc([C@H](O)C2CCN(CCc3ccc(F)cc3)CC2)c1OC`, for which the compound was classed as inactive.

`CCN(Cc1cccnc1)C(=O)c1cccc(Cl)c1[C@]1(C)C(=O)N(Cc2ccc(OC)cc2OC)c2ccc(Cl)cc21`: the AC50 is 18.1 µM (active).

For the compound `Cc1oc2c(NC(=O)c3c(Cl)cccc3Cl)cccc2c1C(C)(C)O`, the AC50 is 38.6 µM (active).

As to `Cc1cccc2ccccc12`, the compound was classed as inactive.

With `CC1=CC(=O)/C(=C(/C)O)C(=O)O1`, the compound was classed as inactive.

For `Cc1cn([C@H]2C[C@H](N=[N+]=[N-])[C@@H](CO)O2)c(=O)[nH]c1=O`, the result was inactive.

Turning to `c1ccc2ccccc2c1`, the compound was called inactive.

Turning to `O=c1c(-c2ccc(O)cc2)coc2cc(O)cc(O)c12`, the outcome was inactive.

On to `Cc1ccc2oc(CN(Cc3ccccc3)C(=O)Nc3c(F)cc(F)cc3F)c(-c3ccc(Cl)cc3)c2c1`, for which the compound was classed as inactive.

With `C[C@]12CC[C@@H]3c4ccc(O)cc4CC[C@H]3[C@@H]1CCC2=O`, the outcome was inactive.

Turning to `COc1cc(C(=O)NC2CCN(C)CC2)ccc1Nc1ncc2c(n1)N(C1CCCC1)CC(F)(F)C(=O)N2C`, the outcome was inactive.

On to `CCCCOC(=O)CC(CC(=O)OCCCC)(OC(C)=O)C(=O)OCCCC`, for which the compound was classed as inactive.

Consider `O=C(O)Cc1cc(I)c(Oc2ccc(O)c(I)c2)c(I)c1`, for which the result was inactive.

`CC1(C)NC(=O)N(c2ccc([N+](=O)[O-])c(C(F)(F)F)c2)C1=O`: the AC50 is 80.9 µM (active).

In the case of `CCCCOC(=O)c1ccc(O)cc1`, the outcome was inactive.

On to `CC/C(=C(/CC)c1ccc(O)cc1)c1ccc(O)cc1`, for which the outcome was inactive.

For the compound `NCc1cccc(C2CCN(C(=O)c3ccc(C#Cc4ccccc4F)o3)CC2)c1`, the AC50 was 97.8 µM (active).

Consider `CCCCCCCCN(C)CCCCCCCC`, for which the outcome was inactive.

Take `O=C(O)Cn1c(=O)n(Cc2ccc(Br)cc2F)c(=O)c2ccc(Cl)cc21`: the result was inactive.

`CCCCCCCCOc1ccc(C(=O)c2ccccc2)c(O)c1`: the outcome was inactive.

As for `CC(=O)N1CCN(c2ccc(OC[C@H]3CO[C@](Cn4ccnc4)(c4ccc(Cl)cc4Cl)O3)cc2)CC1`, the AC50 is 13.3 µM (active).

In the case of `c1ccc2n[nH]nc2c1`, the call was inactive.

On to `O=CCCCC=O`, for which the result was inactive.

With `CN(C)c1ccc(C(=C2C=CC(=[N+](C)C)C=C2)c2ccc(N(C)C)cc2)cc1`, the AC50 was 6.78 µM (active).

Turning to `CN(C)C(=O)C1(N2CCCCC2)CCN(CC[C@@]2(c3ccc(Cl)c(Cl)c3)CN(C(=O)c3ccccc3)CCO2)CC1`, the AC50 was 10.9 µM (active).

For `CCCCCCCCCCCC[N+](C)(C)C`, the AC50 is 75 µM (active).

In the case of `Cc1cc2c(cc1C(F)(F)F)N(C(=O)Nc1ccc(Oc3cccnc3C)nc1)CC2`, the AC50 is 46 µM (active).

Read-out in the next assay: matrix metalloproteinase-10 (MMP10), MMP10 (gene 4319)
Kind of assay: LTEA_HepaRG_MMP10: Life Technologies and Expression Analysis (LTEA) Assay for matrix metalloproteinase-10 (MMP10) using HepaRG (AID 2283517). The settings on record: mRNA level, 48 h; actives raise or lower the signal. In short, it runs like this: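 Expression measured by TaqMan qRT-PCR with ACTB/GAPDH/POLR2A normalisation after 48 h chemical exposure of HepaRG cells. Eight half-log concentrations, top 100 uM, 0.5% DMSO vehicle, duplicates; gain or loss fitted against vehicle.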
Take `CCCCCc1ccc(N)cc1`: the call was inactive.

Regarding `CC(O)CC(C)(C)O` (centres undefined), the outcome was inactive.

With `O=C1CCC(C2CCCCC2)CC1`, the compound was classed as inactive.

Regarding `CC[C@@H]1C[C@H](N(Cc2cc(C(F)(F)F)cc(C(F)(F)F)c2)C(C)=O)c2cc(C(F)(F)F)ccc2N1C(=O)OC(C)C`, the compound was classed as inactive.

`O=c1ccc2ccccc2o1`: the compound was called inactive.

With `O=C(Nc1ccc(Cl)cc1)Nc1ccc(Cl)c(Cl)c1`, the AC50 was 27.6 µM (active).

Regarding `Cc1c2ccccc2c(C)c2c1ccc1ccccc12`, the AC50 was 79.5 µM (active).

In the case of `Cc1cccc2ccccc12`, the result was inactive.

`Cc1cn([C@H]2C[C@H](N=[N+]=[N-])[C@@H](CO)O2)c(=O)[nH]c1=O`: the compound was called inactive.

For `Cc1ccc2oc(CN(Cc3ccccc3)C(=O)Nc3c(F)cc(F)cc3F)c(-c3ccc(Cl)cc3)c2c1`, the compound was classed as inactive.

For `C[C@]12CC[C@@H]3c4ccc(O)cc4CC[C@H]3[C@@H]1CCC2=O`, the compound was classed as inactive.

Turning to `CCCCOC(=O)CC(CC(=O)OCCCC)(OC(C)=O)C(=O)OCCCC`, the call was inactive.

In the case of `CC1(C)NC(=O)N(c2ccc([N+](=O)[O-])c(C(F)(F)F)c2)C1=O`, the compound was called inactive.

Regarding `CCCCOC(=O)c1ccc(O)cc1`, the compound was classed as inactive.

For the compound `CC/C(=C(/CC)c1ccc(O)cc1)c1ccc(O)cc1`, the AC50 is 86.9 µM (active).

For `CCCCCCCCN(C)CCCCCCCC`, the outcome was inactive.

As to `CC(=O)N1CCN(c2ccc(OC[C@H]3CO[C@](Cn4ccnc4)(c4ccc(Cl)cc4Cl)O3)cc2)CC1`, the half-maximal activity concentration (AC50) was 16.7 µM (active).

Turning to `c1ccc2n[nH]nc2c1`, the call was inactive.

Turning to `O=CCCCC=O`, the compound was classed as inactive.

On to `CN(C)c1ccc(C(=C2C=CC(=[N+](C)C)C=C2)c2ccc(N(C)C)cc2)cc1`, for which the AC50 was 8.54 µM (active).

Take `CN(C)C(=O)C1(N2CCCCC2)CCN(CC[C@@]2(c3ccc(Cl)c(Cl)c3)CN(C(=O)c3ccccc3)CCO2)CC1`: the AC50 was 77.1 µM (active).
